The source of these data is the supplement of paper PMC6555819.

Assay in all cases: PBM binding z-score (relative to random genomic background probes); higher = stronger binding; sequences stand for … in GC…GCGATTGACAGCGTAGAATGAAGG
In assay [1] the test system is FXR:RXRa (NR concentration 270 nM, RXRa partner concentration 90 nM). The method in brief:
(§1)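 Regression normalization was applied to scanned fluorescence from custom Agilent 4×180K protein-binding microarrays. Before scanning, arrays were incubated 1 h with ligand-free nuclear receptor dimers, and binding was detected with antibodies against each partner (one per run). Binding z-scores use the random background probes as reference.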

In assay [2] the test system is LXRa:RXRa (NR concentration 270 nM, RXRa partner concentration 90 nM). The method in brief: as §1
Assay [3] concerns LXRa homodimer (NR concentration 270 nM). The method in brief:
as §1

Assay [4] relates to LXRb:RXRa (NR concentration 270 nM, RXRa partner concentration 90 nM). The method in brief:
as §1

For assay [5], the system named is LXRb homodimer (NR concentration 270 nM). The method in brief: as §1
Assay [6] deals with PPARa:RXRa (NR concentration 270 nM, RXRa partner concentration 90 nM). The essentials: as §1
Assay [7] has as its system PPARg:RXRa (NR concentration 180 nM, RXRa partner concentration 90 nM). The method in brief: as §1
For assay [8], the system named is PPARg:RXRa 270nM:90nM, anti-RXR (NR concentration 270 nM, RXRa partner concentration 90 nM). The essentials: as §1
Assay [9] deals with PPARg:RXRa 30nM:10nM, anti-RXR (NR concentration 30 nM, RXRa partner concentration 10 nM). The method in brief: as §1
Assay [10] deals with PPARg:RXRa 90nM:30nM, anti-RXR (NR concentration 90 nM, RXRa partner concentration 30 nM). The essentials: as §1
Assay [11] deals with PPARg:RXRa DBDmut IVT, anti-RXR (DBD mutation: RXRa K156A/R161A, NR concentration 270 nM, RXRa partner concentration 90 nM). The essentials: as §1
Assay [12] has as its system PPARg:RXRa IVT, anti-PPARg (NR concentration 270 nM, RXRa partner concentration 90 nM). The method in brief:
as §1

Assay [13] has as its system PPARg DBDmut:RXRa IVT, anti-PPARg (DBD mutation: PPARg1 K132A/R137A, NR concentration 270 nM, RXRa partner concentration 90 nM). The method in brief: as §1
For assay [14], the system named is PPARg DBDmut IVT, anti-PPARg (DBD mutation: PPARg1 K132A/R137A, NR concentration 270 nM). The essentials: as §1
The test system of assay [15] is PPARg homodimer (NR concentration 180 nM). The essentials: as §1
Assay [16] has as its system PXR:RXRa (NR concentration 270 nM, RXRa partner concentration 90 nM). The essentials: as §1
Assay [17] has as its system PXR homodimer (NR concentration 270 nM). The method in brief:
as §1

For assay [18], the system named is RARa:RXR (NR concentration 270 nM, RXRa partner concentration 90 nM). The essentials:
as §1

The test system of assay [19] is RARa homodimer (NR concentration 270 nM). The method in brief:
as §1

For assay [20], the system named is RARb:RXRa (NR concentration 270 nM, RXRa partner concentration 90 nM). The essentials:
as §1

Turning to TAGCCTAGGCCATGCGGGCCAGTATAGTGTCGGC, the PBM binding z-score in [1] was -0.771; in assay [2] it was -1.17; in [3], -0.671; in assay [4], -1.47; in assay [5] it was -1.47; in assay [6] it was -0.776. Moreover, the PBM binding z-score is -0.313 in [7]; -1.06 in [8]; -0.847 in [9]; -1.18 in assay [10]; -0.849 in [11]; -0.0851 in [12]. For the same sequence, the PBM binding z-score in assay [13] is -0.949; in [14], -1.38; in assay [15] it was -1.26; in assay [16], -0.956; in assay [17], -1.02; in assay [18], -0.877. The PBM binding z-score is -1.18 in assay [19] and 0.00206 in [20].

As for CCTATTAGTTGCCCATAAGGGCAACCGAAGCTCG, the PBM binding z-score in [1] was 0.523; in assay [2] it was 0.339; in assay [3], 0.425; in assay [4] it was 0.645; in [5], 0.866; in assay [6] it was 0.517. Also, the PBM binding z-score in assay [7] was 0.154; in [8], 0.281; in [9], -0.263; in [10], 0.0446; in assay [11], -0.00448; in [12], 0.926. Also, the PBM binding z-score in assay [13] is 0.125; in assay [14] it was 1.13; in [15], 0.921; in [16] it was 0.597; in assay [17] it was 0.552; in assay [18], 0.824. Further, the PBM binding z-score was 1.45 in [19] and 1.29 in assay [20].

Regarding ACTCGCAGGCCAAGTTTGGGTCACTCAAACAAAG, the PBM binding z-score in assay [1] is 0.277; in assay [2] it was 0.222; in assay [3], -0.578; in [4], 0.571; in assay [5], -0.644; in assay [6] it was 1.39. The PBM binding z-score in [7] was -0.313; in assay [8], 0.179; in [9] it was -0.845; in assay [10], -0.263; in [11], 0.227; in assay [12] it was 0.485. In addition, the PBM binding z-score in [13] was -0.206; in [14] it was -0.189; in [15], 0.897; in assay [16] it was 0.84; in [17], -0.477; in assay [18], 1.47. The PBM binding z-score in assay [19] was -0.257; in [20], 1.89.

For CAGCCTAGGTCAGGGCTAGTATAGGAGGAACGTT, the PBM binding z-score in assay [1] is 1.42; in [2], 0.697; in [3], -0.359; in assay [4], 0.186; in [5] it was -1.36; in [6], 1.99. Besides, the PBM binding z-score in [7] was 0.77; in assay [8] it was 0.899; in assay [9], -0.0707; in assay [10] it was 0.264; in [11], 1.32; in [12], 1.55. For the same sequence, the PBM binding z-score in assay [13] was -1.23; in assay [14], -0.952; in assay [15] it was 0.47; in assay [16] it was 0.176; in [17], -0.363; in assay [18], 1.08. Moreover, the values for the PBM binding z-score in [19] and in assay [20] were -0.159 and 3.41, respectively.

As for ATACCAAGGTGATGGTGAGGTCGTTGATACTAAC, the PBM binding z-score in [1] was 0.921; in assay [2], 0.64; in assay [3], 0.268; in assay [4], 1.09; in [5], -0.372; in assay [6], 1.56. In addition, the PBM binding z-score in assay [7] is 0.532; in [8], 0.222; in assay [9], 0.0287; in assay [10], 0.21; in assay [11], 0.223; in assay [12], 1.12. Moreover, the PBM binding z-score in assay [13] was found to be 0.793; in assay [14], 0.597; in assay [15], 1.2; in assay [16] it was 2.71; in [17], 1.55; in assay [18], 1.47. Also, the values for the PBM binding z-score in assay [19] and in assay [20] were 0.462 and 1.17, respectively.

With GCTAGCAGGCCATTTGGGTCACGCAATGACGGGC, the PBM binding z-score in assay [1] was 0.679; in assay [2] it was 0.476; in assay [3], -0.416; in assay [4], 0.378; in [5], -0.491; in assay [6], 2.23. Besides, the PBM binding z-score in assay [7] amounted to 1.32; in [8] it was 1.45; in [9] it was 0.36; in assay [10], 0.648; in assay [11] it was 2.42; in [12], 3.05. For the same sequence, the PBM binding z-score is -0.368 in assay [13]; -0.646 in assay [14]; 0.0821 in [15]; 1.13 in assay [16]; -0.117 in assay [17]; 1.88 in [18]. Moreover, the PBM binding z-score in assay [19] is -0.356; in assay [20], 1.91.

Regarding GATACAGGGTCAAGGCCTGAGTACGCGTATTGAT, the PBM binding z-score in assay [1] is 6.17; in assay [2], 3.94; in assay [3], -0.32; in [4], 3.35; in assay [5], -0.67; in assay [6], 5.35. Moreover, the PBM binding z-score in assay [7] is 5.34; in assay [8] it was 5.5; in assay [9], 2.3; in [10], 4.29; in assay [11] it was 2.78; in assay [12], 3.87. In addition, the PBM binding z-score is 0.27 in [13]; 0.16 in [14]; 1.74 in assay [15]; 3.43 in assay [16]; 0.0722 in assay [17]; 3.99 in assay [18]. The figures for the PBM binding z-score in assay [19] and in assay [20] were 0.47 and 4.4, respectively.
